Experimental data taken from PubChem BioAssay AID1159580 (chemical genetic matrix, 2015).
Several values for one entry are separate records, joined by “and”; a condition that tells them apart may be missing. Equal values may be shown once. Among all 5,500 compounds or so, about 2,000 (36%) were called active. Not shown: some 18% with an inconclusive outcome. No stated cut-off is given here; in the data, active means normalized growth mostly below about 0.91 (no sharp cut-off); inconclusive means no clear call, values can overlap the other calls; inactive means mostly above about 0.92. Some of the results follow.

Experiment: chemical genetic growth profiling, strain panel (AID 1159580);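 further: tested at 20 µM; growth read once vehicle control cultures reached saturation at 30 °C; 1 = growth at the plate median or of vehicle wells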
Settings: S. cerevisiae deletion strains, growth OD

Measured: normalized growth

CC(=O)OC1CCC2(C)C3CC(=O)C4(C)C(CC5OC6(CCC(C)CO6)[C@@H](C)C54)C3CC[C@H]2C1 (stereo not given in full)
inactive: locus YAL013W, strain DEP1, stronger effect = lower value 0.982 | locus YAL021C, strain ccr4, stronger effect = lower value 0.987 | locus YAL026C, strain drs2, stronger effect = lower value 0.991 | locus YAL030W, strain snc1, stronger effect = lower value 0.981 | locus YBL061C, strain skt5, stronger effect = lower value 0.982 | locus YBR009C, strain hhf1, stronger effect = lower value 0.991 | locus YBR021W, strain FUR4, stronger effect = lower value 1.07 | locus YBR023C, strain chs3, stronger effect = lower value 0.994 | locus YBR171W, strain sec66, stronger effect = lower value 0.984 | locus YBR229C, strain ROT2, stronger effect = lower value 0.99 | locus YBR231C, strain swc5, stronger effect = lower value 1.01 | locus YBR279W, strain paf1, stronger effect = lower value 0.987 | locus YCL011C, strain gbp2, stronger effect = lower value 0.979 | locus YCL016C, strain dcc1, stronger effect = lower value 0.98 | locus YCL029C, strain bik1, stronger effect = lower value 0.963 | locus YCL069W, strain vba3, stronger effect = lower value 1.01 | locus YCR088W, strain abp1, stronger effect = lower value 0.994 | locus YDL005C, strain med2, stronger effect = lower value 0.975 | locus YDL035C, strain GPR1, stronger effect = lower value 1.01 | locus YDL040C, strain nat1, stronger effect = lower value 0.99 | locus YDL074C, strain BRE1, stronger effect = lower value 0.983 | locus YDL101C, strain DUN1, stronger effect = lower value 0.992 | locus YDL185W, strain tfp1, stronger effect = lower value 0.952 | locus YDL192W, strain arf1, stronger effect = lower value 0.986 | locus YDR001C, strain nth1, stronger effect = lower value 0.988 | locus YDR069C, strain doa4, stronger effect = lower value 0.968 | locus YDR101C, strain arx1, stronger effect = lower value 1 | locus YDR137W, strain rgp1, stronger effect = lower value 0.973 | locus YDR159W, strain sac3, stronger effect = lower value 1.03 | locus YDR162C, strain NBP2, stronger effect = lower value 0.972 | locus YDR195W, strain ref2 0.942 | locus YDR297W, strain sur2, stronger effect = lower value 0.978 | locus YDR318W, strain mcm21, stronger effect = lower value 0.996 | locus YDR334W, strain swr1, stronger effect = lower value 0.985 | locus YDR335W, strain msn5, stronger effect = lower value 0.978 | locus YDR388W, stronger effect = lower value 0.978 | locus YDR392W, strain spt3, stronger effect = lower value 1.01 | locus YDR502C, strain sam2, stronger effect = lower value 0.971 | locus YEL003W, strain gim4, stronger effect = lower value 0.986 | locus YEL037C, strain rad23, stronger effect = lower value 0.998 | locus YEL061C, strain CIN8 (second series), stronger effect = lower value 0.999 | locus YER015W, strain faa2, stronger effect = lower value 0.988 | locus YER016W, strain bim1, stronger effect = lower value 0.96 | locus YER110C, stronger effect = lower value 0.97 | locus YER111C, strain swi4, stronger effect = lower value 0.995 | locus YER155C, strain BEM2 (second series), stronger effect = lower value 0.999 | locus YER155C, strain BEM2, stronger effect = lower value 1.01 | locus YER167W, strain BCK2, stronger effect = lower value 1.01 | locus YFR010W, strain ubp6, stronger effect = lower value 1 | locus YGL078C, strain dbp3, stronger effect = lower value 0.988 | locus YGL086W, strain mad1, stronger effect = lower value 0.993 | locus YGL167C, strain pmr1, stronger effect = lower value 0.99 | locus YGL173C, strain kem1, stronger effect = lower value 1.01 | locus YGL227W, strain vid30, stronger effect = lower value 0.974 | locus YGL240W, strain doc1, stronger effect = lower value 0.98 | locus YGL248W, strain PDE1, stronger effect = lower value 0.991 | locus YGL253W, strain hxk2, stronger effect = lower value 0.976 | locus YGR078C, strain PAC10, stronger effect = lower value 0.986 | locus YGR135W, strain pre9, stronger effect = lower value 0.977 | locus YGR252W, strain gcn5, stronger effect = lower value 0.986 | locus YHR013C, strain ard1, stronger effect = lower value 0.957 | locus YHR027C, strain rpn1, stronger effect = lower value 0.982 | locus YHR030C, strain SLT2, stronger effect = lower value 0.977 | locus YHR079C, strain IRE1 (second series), stronger effect = lower value 0.987 | locus YHR079C, strain IRE1, stronger effect = lower value 1.01 | locus YHR094C, strain hxt1, stronger effect = lower value 0.975 | locus YHR129C, strain ARP1, stronger effect = lower value 0.982 | locus YHR142W, strain chs7, stronger effect = lower value 0.955 | locus YHR200W, strain rpn10, stronger effect = lower value 0.993 | locus YIL066C, strain RNR3, stronger effect = lower value 0.988 | locus YIL073C, strain SPO22, stronger effect = lower value 0.931 | locus YIL125W, strain kgd1, stronger effect = lower value 0.974 | locus YIR030C, strain dcg1, stronger effect = lower value 0.988 | locus YJL092W, strain hpr5, stronger effect = lower value 0.985 | locus YJL095W, strain BCK1 (second series), stronger effect = lower value 0.981 | locus YJL095W, strain BCK1, stronger effect = lower value 0.962 and 1 | locus YJL115W, strain asf1, stronger effect = lower value 0.958 | locus YJL129C, strain trk1, stronger effect = lower value 0.969 | locus YJL134W, strain LCB3, stronger effect = lower value 0.99 | locus YJL154C, strain vps35, stronger effect = lower value 0.986 | locus YJL164C, strain tpk1, stronger effect = lower value 0.993 | locus YJL166W, strain qcr8, stronger effect = lower value 0.965 | locus YJL168C, strain set2, stronger effect = lower value 0.983 | locus YJL187C, strain SWE1 (second series), stronger effect = lower value 0.977 | locus YJR066W, strain TOR1, stronger effect = lower value 0.934 | locus YJR075W, strain HOC1, stronger effect = lower value 0.988 | locus YKL009W, strain mrt4, stronger effect = lower value 0.983 | locus YKL068W, stronger effect = lower value 0.981 | locus YKL085W, strain MDH1 (second series), stronger effect = lower value 0.988 | locus YKL085W, strain MDH1, stronger effect = lower value 0.988 | locus YKL160W, strain elf1, stronger effect = lower value 0.964 | locus YKR001C, strain vps1, stronger effect = lower value 0.992 | locus YKR026C, strain gcn3, stronger effect = lower value 1 | locus YKR091W, strain srl3, stronger effect = lower value 0.964 | locus YLL001W, strain dnm1, stronger effect = lower value 1.01 | locus YLL026W, stronger effect = lower value 0.977 | locus YLL041C, strain sdh2, stronger effect = lower value 0.992 | locus YLR027C, strain aat2, stronger effect = lower value 0.965 | locus YLR039C, strain RIC1, stronger effect = lower value 0.994 | locus YLR058C, strain SHM2, stronger effect = lower value 0.982 | locus YLR102C, strain apc9, stronger effect = lower value 0.972 | locus YLR113W, strain HOG1, stronger effect = lower value 0.976 | locus YLR221C, strain rsa3, stronger effect = lower value 1.01 | locus YLR258W, strain gsy2, stronger effect = lower value 0.961 | locus YLR262C, strain YPT6 (second series), stronger effect = lower value 0.974 | locus YLR268W, strain sec22, stronger effect = lower value 0.984 | locus YLR320W, strain mms22, stronger effect = lower value 1.03 | locus YLR342W, strain FKS1 (second series), stronger effect = lower value 1.03 | locus YLR342W, strain FKS1, stronger effect = lower value 0.975 | locus YLR357W, strain rsc2, stronger effect = lower value 0.964 | locus YLR370C, strain arc18, stronger effect = lower value 0.973 | locus YLR371W, strain rom2, stronger effect = lower value 0.992 | locus YLR384C, strain iki3, stronger effect = lower value 0.983 | locus YLR418C, strain cdc73, stronger effect = lower value 1.02 | locus YML016C, strain PPZ1, stronger effect = lower value 1.01 | locus YML032C, strain rad52, stronger effect = lower value 0.996 | locus YML120C, strain ndi1, stronger effect = lower value 0.989 | locus YML124C, strain tub3, stronger effect = lower value 0.982 | locus YMR058W, strain fet3, stronger effect = lower value 0.979 | locus YMR078C, strain ctf18, stronger effect = lower value 0.986 | locus YMR125W, strain sto1, stronger effect = lower value 0.986 | locus YMR129W, stronger effect = lower value 0.975 | locus YMR205C, strain PFK2, stronger effect = lower value 1 | locus YMR223W, strain ubp8, stronger effect = lower value 0.981 | locus YMR231W, strain pep5, stronger effect = lower value 0.989 | locus YMR263W, strain SAP30, stronger effect = lower value 0.979 | locus YMR307W, strain GAS1, stronger effect = lower value 1.06 | locus YNL067W, strain RPL9B, stronger effect = lower value 0.967 | locus YNL071W, strain lat1, stronger effect = lower value 1 | locus YNL153C, strain GIM3, stronger effect = lower value 0.973 | locus YNL183C, strain NPR1, stronger effect = lower value 0.956 | locus YNL209W, strain ssb2, stronger effect = lower value 1 | locus YNL233W, strain BNI4, stronger effect = lower value 0.989 | locus YNL248C, strain rpa49, stronger effect = lower value 0.955 | locus YNL250W, strain rad50, stronger effect = lower value 0.969 | locus YNL271C, strain bni1, stronger effect = lower value 0.994 | locus YNL298W, strain CLA4, stronger effect = lower value 0.973 | locus YNL307C, strain MCK1, stronger effect = lower value 0.974 | locus YNL322C, strain KRE1 (second series), stronger effect = lower value 0.98 | locus YNR049C, strain mso1, stronger effect = lower value 0.966 | locus YNR052C, strain pop2, stronger effect = lower value 0.976 | locus YOL006C, strain TOP1, stronger effect = lower value 1.06 | locus YOL012C, strain htz1 0.635 | locus YOL147C, strain pex11, stronger effect = lower value 0.965 | locus YOR001W, strain rrp6, stronger effect = lower value 1.03 | locus YOR061W, strain CKA2, stronger effect = lower value 0.997 | locus YOR069W, strain VPS5, stronger effect = lower value 0.99 | locus YOR070C, strain gyp1, stronger effect = lower value 0.993 | locus YOR080W, strain dia2, stronger effect = lower value 0.974 | locus YOR083W, strain WHI5, stronger effect = lower value 0.974 | locus YOR106W, strain vam3, stronger effect = lower value 0.963 | locus YOR136W, strain idh2, stronger effect = lower value 0.981 | locus YOR144C, strain elg1, stronger effect = lower value 0.982 | locus YOR184W, strain ser1, stronger effect = lower value 1.01 | locus YOR231W, strain MKK1, stronger effect = lower value 0.988 | locus YOR265W, strain rbl2, stronger effect = lower value 0.968 | locus YOR270C, strain vph1, stronger effect = lower value 0.999 | locus YOR290C, strain snf2, stronger effect = lower value 0.96 | locus YOR316C, strain cot1, stronger effect = lower value 0.97 | locus YPL051W, strain arl3, stronger effect = lower value 0.977 | locus YPL078C, strain atp4, stronger effect = lower value 0.979 | locus YPL106C, strain sse1, stronger effect = lower value 0.986 | locus YPL240C, strain hsp82, stronger effect = lower value 0.982 | locus YPL241C, strain CIN2, stronger effect = lower value 0.994 | locus YPL256C, strain CLN2, stronger effect = lower value 0.993 | locus YPR119W, strain clb2, stronger effect = lower value 0.995 | locus YPR141C, strain kar3, stronger effect = lower value 0.97 | locus YPR163C, strain tif3, stronger effect = lower value 0.962 | locus YPR167C, strain met16, stronger effect = lower value 0.988 | strain wtn01, stronger effect = lower value 0.985
